PME-1 primary = PME-1 (human) inhibition; Q9Y570; recombinant PME-1, FP-Rh probe fluorescence polarization; inhibition, % at 5.9 µM; 320,000 compounds, 0.53% hits;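 active = inhibition above the campaign mean of all compounds plus 3 SD, cut at about 26% in these data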;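 also: competitive labeling of PME-1 active site by serine hydrolase directed probe; 0% = PME-1 with DMSO and 100% = wells lacking PME-1 enzyme; inhibitors block probe labeling so polarization falls and inhibition rises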
GSTO1 counter = GSTO1 inhibition, counter-screen for RBBP9 inhibitors | P78417 | inhibition, % at 5.96 µM | recombinant GSTO1, activity-based probe fluorescence polarization | 300,000 compounds, 1.1% hits;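 active = inhibition above the campaign mean inhibition plus 3 SD, cut at about 35% in these data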;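 also: 0% = GSTO1-1 with DMSO and 100% = wells lacking GSTO1-1 enzyme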
Fam108B inh = blocks mouse Fam108B hydrolase in RBBP9 counter-screen; recombinant Fam108B, FP-Rh probe fluorescence polarization; inhibition, % at 9.51 µM; 300,000 compounds, 0.33% hits; AID 1947;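 active = inhibition above the screen mean inhibition plus 3 SD, computed separately per campaign, cut at about 18% in these data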;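 also: inhibitors lower polarization as less probe binds the enzyme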
PAD4 inh = blocks human protein arginine deiminase 4; Q9UM07; recombinant PAD4, RCA probe fluorescence polarization; inhibition, % at 6.36 µM; 330,000 compounds, 0.41% hits;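 active = percent inhibition above a cutoff equal to the mean of all tested compounds plus 3 SD, cut at about 15% in these data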;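 also: 0% = PAD4 with RCA probe and DMSO and 100% = probe without PAD4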
Target sequence (Q9UM07 whole entry, looked up): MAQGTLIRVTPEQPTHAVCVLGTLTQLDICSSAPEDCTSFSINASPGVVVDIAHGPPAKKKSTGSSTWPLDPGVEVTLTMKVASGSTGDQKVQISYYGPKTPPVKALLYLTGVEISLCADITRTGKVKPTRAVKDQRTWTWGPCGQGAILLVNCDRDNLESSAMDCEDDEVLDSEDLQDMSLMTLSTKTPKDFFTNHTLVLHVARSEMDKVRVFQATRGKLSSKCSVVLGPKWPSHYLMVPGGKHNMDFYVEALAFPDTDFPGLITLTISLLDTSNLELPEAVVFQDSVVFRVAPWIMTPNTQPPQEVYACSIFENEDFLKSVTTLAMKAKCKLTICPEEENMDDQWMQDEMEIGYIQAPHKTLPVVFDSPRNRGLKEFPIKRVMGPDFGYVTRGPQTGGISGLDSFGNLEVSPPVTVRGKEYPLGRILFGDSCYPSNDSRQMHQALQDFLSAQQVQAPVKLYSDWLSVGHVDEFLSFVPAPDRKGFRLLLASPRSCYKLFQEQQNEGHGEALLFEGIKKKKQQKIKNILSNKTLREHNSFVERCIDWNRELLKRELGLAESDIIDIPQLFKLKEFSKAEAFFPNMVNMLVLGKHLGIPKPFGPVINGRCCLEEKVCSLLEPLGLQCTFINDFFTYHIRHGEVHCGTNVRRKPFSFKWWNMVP
LYPLA1 inh = counter-screen for PME1 inhibitors: inhibitors of human LYPLA1; inhibition, % at 5.9 µM; O75608; AID 2174; 320,000 compounds, 0.16% hits; recombinant LYPLA1, FP-Rh probe fluorescence polarization;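 active = inhibition above the mean of all tested compounds plus 3 SD, set per campaign, cut at about 14% in these data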;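 also: inhibitors block serine hydrolase probe labeling of LYPLA1 so polarization falls; 0% = enzyme with DMSO and 100% = wells lacking LYPLA1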
LYPLA2 inh = blocks human lysophospholipase 2, a PME1 counter-screen; O95372; recombinant LYPLA2, FP-Rh probe fluorescence polarization; inhibition, % at 5.9 µM; 320,000 compounds, 0.38% hits;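 active = inhibition above the screen-wide mean plus 3 SD, limit set per campaign, cut at about 26% in these data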;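 also: 0% = LYPLA2 with DMSO and 100% = wells lacking LYPLA2 enzyme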
* = called active by the depositor; x = no result given. Shown are actives, neighbours in structure and some others; about 1.8% of the full set was active somewhere.

SMILES | PME-1 primary | GSTO1 counter | Fam108B inh | PAD4 inh | LYPLA1 inh | LYPLA2 inh
CSc1ccccc1NC(=O)COC(=O)c1c[nH]c(=O)[nH]c1=O | 2 | 4 | 3 | -2 | 0 | 3
O=c1c2ccccc2nc(/C=C/c2c[nH]c3ccccc23)n1CCO | 47* | -4 | 4 | -1 | -2 | 6
CN(C(=O)c1ccc(Oc2ccc([N+](=O)[O-])cc2)cc1)C1CCCCC1 | 0 | 0 | 0 | 2 | 4 | 6
COc1ccc(-c2cc(-c3ccc(Cl)cc3)n[nH]2)c(O)c1 | 42* | 4 | 3 | -5 | -12 | -1
COC(=O)c1sccc1NC(=O)c1cccc(OC)c1 | 1 | 9 | -2 | -3 | -6 | -4
Cc1cc(C(=O)CSc2nc(N)cc(N)n2)c(C)n1-c1cccc(C(F)(F)F)c1 | 29* | -9 | -1 | -14 | -4 | 1
Cc1cc(OCc2cccc(S(=O)(=O)N3CCOCC3)c2)ccc1Cl | 3 | x | x | -2 | -1 | 0
CCc1ccc(NC(=O)COc2ccc(Br)cn2)cc1 | -4 | 1 | -1 | 2 | 2 | 8
C=CCN=c1scc(-c2ccco2)n1/N=C/c1ccc(O)c(O)c1O | 29* | 4 | -6 | 3 | -10 | -11
O=C(CCl)Nc1cn(-c2ccccc2)nc1-c1ccccc1 | -2 | 51* | -6 | 4 | -4 | -6
CCCN(CCC)C(=O)C1CC(=O)OC12CCCCC2 (centres undefined) | -12 | -3 | 2 | -2 | 0 | -4
COc1cccc(N(C(=O)c2cnccn2)C(C(=O)NC2CCCCC2)c2ccc(Cl)cc2)c1 (centres undefined) | -2 | -5 | 1 | 1 | -3 | 6
COc1cc(OC)c(NC(=S)Nc2cc(Cl)cc(Cl)c2)cc1Cl | 9 | -9 | 21* | -1 | -14 | -10
Cc1ccc2[nH]c(O)c(N=NC(=O)c3ccc(NS(=O)(=O)c4cccs4)cc3)c2c1 | 52* | -9 | 18 | -5 | -4 | -12
COC(=O)c1ccc(-n2c(C)cc(C(=O)CCl)c2C)cc1 | 2 | 87* | 1 | -3 | -3 | 5
CS(=O)(=O)c1ccc(C(=O)Nc2ccc(-c3nc4ccccc4[nH]3)cc2)cc1 | -20 | -2 | -9 | -14 | -9 | -12
O=C(Nc1cccc(S(=O)(=O)NC2=NCCC2)c1)c1cc(-c2ccco2)nc2ccccc12 | 6 | 60* | 8 | -6 | -13 | -2
N#C/C(=N\Nc1ccc(Cl)c(Cl)c1)C(=O)C1CC1 | 34* | -11 | 8 | 2 | 11 | 12
Oc1[nH]c2ccccc2c1N=Nc1nc2ccccc2s1 | 29* | -78 | 5 | -2 | 3 | 8
CCn1c(=S)sc2c(=O)n(CC(=O)NC(C)CCc3ccccc3)c(C)nc21 (centres undefined) | -2 | 35* | -4 | 0 | -3 | -3
CN(C)c1ccc(N=Nc2ccc(S(N)(=O)=O)cc2)cc1 | 3 | -4 | 0 | 1 | -1 | 4
CCOC(=O)N1CC=C2C(C#N)=C(N)C(C#N)(C#N)[C@H](c3ccc(OC(C)C)c(OCC)c3)[C@H]2C1 | 41* | 2 | 1 | -3 | 0 | 5
COc1cc(OC)cc(C(=O)Nc2nnc(SCC(=O)NCc3ccco3)s2)c1 | 4 | -13 | -1 | 3 | 0 | -3
COc1cc(/C=N/Nc2nc3ccccc3s2)ccc1OC(=O)c1ccccc1F | 18 | 4 | 3 | -2 | -12 | 5
Cc1ccc(C(=O)Sc2cccccc2=O)cc1 | 1 | 37* | 1 | 1 | 4 | 8
SMILES | PME-1 primary | GSTO1 counter | Fam108B inh | PAD4 inh | LYPLA1 inh | LYPLA2 inh
COc1cc(/C=C2\S/C(=N/S(=O)(=O)Cc3ccccc3)NC2=O)c([N+](=O)[O-])cc1OC | -3 | 7 | 4 | -9 | 0 | 7
O=[N+]([O-])c1cccc(/C=N/N2CCN(Cc3ccccc3)CC2)c1 | 4 | 6 | -4 | -2 | 1 | 10
OCCNC(=S)c1ccccc1 | -8 | -1 | -6 | 2 | -3 | -4
CC1=CC(C)(C)Nc2ccc(OC(=O)CN3C(=O)c4cccc5cccc(c45)C3=O)cc21 | 7 | 37* | 6 | -12 | -2 | 7
CCOC(=O)C1CCCN(S(=O)(=O)NC[C@H]2O[C@@H](n3cnc4c(N)ncnc43)[C@H](O)[C@@H]2O)C1 (some centres undefined) | x | x | x | -3 | x | x
Cc1ccc2nc(CCl)[n+]([O-])c(-c3ccccc3)c2c1 | -4 | 36* | 0 | -10 | 2 | 25
Cc1ccc(C)c(NC(=O)Cc2nc(CCl)cs2)c1 | -3 | 95* | 4 | 0 | 2 | -1

Assay outcomes from PubChem BioAssay.
